# Assay outcomes: PubChem BioAssay, National Center for Advancing Translational Sciences (NCATS)
# This is one part of a sample in which hits are shown more often than they occur.
# Pf Dd2 growth = qHTS Primary assay for Inhibitors of Plasmodium falciparum Dd2 growth in vitro | P. falciparum Dd2 growth, SYBR Green, 72 h | Potency, µM (doses to about 28.9 µM), usual class: inhibitors | 120,000 tested, 4.3% active | AID 1347417, 2020; active = well fitted inhibition curve with a large enough effect; also: nearly all actives have a fitted effect of over 65% in size
#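 Infected erythrocytes (Dd2, 0.3% parasitemia, 2.5% hematocrit final) are added to compound in RPMI-1640/Albumax II medium, grown 72 h at 37C in low oxygen, then lysed with saponin/Triton-X containing SYBR Green and read by fluorescence.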
# Numbers stand for hits; . = inactive; [ ] = dose if it differs, or a comment.
SMILES,Pf Dd2 growth
COC(=O)c1ccc(Cn2c(SCc3ccccc3)nc3ccncc32)cc1,.
CN(C)[C@@H]1CN(C(=O)c2ccc(C#N)cc2)C[C@H]1CO,.
COCCc1nncn1C1CCN(C(=O)Cc2c(F)cccc2Cl)CC1,.
COc1ccc(OCC(=O)NCC(c2ccc(OC)cc2)N2CCCCC2)cc1 (configuration not stated),8.9µM
O=C(c1ccc(Cl)cc1)N1CCC2(Cc3ccccc3NC2=O)C1 (configuration not stated),.
O=C1CO[C@H]2CCN(Cc3ccccc3)CC[C@@H]2N1CCc1cccnc1,.
COc1cc2c(cc1OC)C(COc1ccc(C(C)C)cc1)N(C(=O)c1ccc(S(=O)(=O)N3CCCC3)cc1)CC2 (configuration not stated),12.6µM
COc1ccc(-c2cn3c(n2)N(C(=O)Cn2ccnc2)CCC3)cc1,.
CCOc1ccccc1NC(=O)CSC1=Nc2ccccc2C2=NC(CC(=O)NC3CCCCC3)C(=O)N12 (configuration not stated),11.2µM
COc1cccc(OCc2nc(C(=O)N(C)Cc3cccnc3)co2)c1,.
CN(C)c1ccc(-c2nnc([C@H]3CCN(Cc4ccco4)C3)o2)cc1,7.9µM
CCOc1ccc(CC(=O)NCCc2csc(-c3ccc(C)cc3)n2)cc1,10µM
Cc1ccc(NC(=O)N2CCC(CC(=O)NCc3ccccc3)C2)cc1C (configuration not stated),.
COc1cccc([C@@H]2CN(C(=O)c3c(C)noc3C)C[C@H]2C(=O)O)c1OC,.
CCOC(=O)c1cccc(NC(c2nnc(-c3ccccc3)o2)c2ccccc2F)c1 (configuration not stated),.
O=S(=O)(C1CC1)N1CCn2c(nnc2-c2cncc(Br)c2)C1,.
CCOC(=O)c1c(-c2ccc(OC)c(OC)c2)csc1NC(=O)c1ccc(F)cc1,.
Cc1oc2c(c1C(=O)NCCc1ccncc1)CN(C)CC2,.
COCCC(=O)N1CCC2(CC1)CC(N(Cc1ccccc1)C1CC1)CCO2 (configuration not stated),.
COc1cc(OC)cc(C(=O)Nc2ccc3c(c2)CN(Cc2ccc(F)cc2)C(=O)C(C)O3)c1 (configuration not stated),.
CCOc1ccc(C(=O)c2oc3ccccc3c2NC(=O)c2cc(-c3ccccc3)on2)cc1,.
CN1CC(=O)N(C2CCNC2)Cc2c1ncnc2N1CC[C@H](N(C)C)C1 (some centres not stated),.
CN1CC2(CCN(Cc3ccccc3)CC2)CC1C(=O)N1CCOCC1 (configuration not stated),.
Cn1nc2n(c1=O)CCN(S(=O)(=O)c1ccccc1C(F)(F)F)CC2,.
O=c1[nH]c(SCc2ccc(Br)cc2)nc2c1CCCC2,.
SMILES,Pf Dd2 growth
O=C1C(c2ccc(F)cc2)N(Cc2ccccc2Cl)C(=O)CN1C1CCCCC1 (configuration not stated),.
COc1cc(NC(=O)Cn2cccc2-c2nc(-c3ccc(OC)c(F)c3)no2)cc(OC)c1,.
c1ccc2c(c1)CCCN2CCCNc1ncncn1,.
CCn1ccc2cc(S(=O)(=O)N3CCCN(C(=O)Nc4ccccc4C(F)(F)F)CC3)ccc21,.
COc1ccc(C(=O)N2CCC(n3cc(-c4nc(C(C)C)no4)nn3)CC2)c(C)c1,.
CN(CC1CCN(CCc2ccc(F)cc2)CC1)C1CCN(Cc2cccnc2)CC1,6.3µM
COc1cc(-c2cccs2)cc2c1OCCN(C(=O)C(C)Cn1cncn1)C2 (configuration not stated),.
O=C(c1ccc(Cl)nc1)N1CCn2c(nn(-c3ccc(C(F)(F)F)cc3)c2=O)C1,.
COc1cc(CN2CCC3(CCNCC3)C2)cc(OC)c1OC,.
CC1=Nc2cc(C(=O)NC(C)C)ccc2Sc2ccc(C)cc21,11µM
Clc1ccc(-c2noc3ncnc(NCCCN4CCN(c5ccccc5)CC4)c23)cc1,11µM
CCOCCCNC(=O)C1CCC(CNS(=O)(=O)c2ccc(NC(C)=O)cc2)CC1 (configuration not stated),.
Cc1ccc(N2CCN(C(=O)C3CCN(c4ncnc5c4nc4n5CCCCC4)CC3)CC2)c(C)c1,.
OC1(c2csc(CN3CCc4ccccc4C3)n2)CCN(Cc2ccccc2F)CC1,.
Cc1nc(-c2cccc(NC(=O)N3CCCC3c3c(C)noc3C)c2)cs1 (configuration not stated),.
CCOCCCNC(=O)c1cc2c(=O)n(C)c3ccccc3c2n1C,.
COc1cc(OC)cc(C(=O)NC2CCCN(c3cc(-c4ccccc4)[nH]n3)C2)c1 (configuration not stated),.
COCCNC(=O)[C@@H]1C[C@H](Oc2cccnc2)CN1C(=O)c1ccc(OC)cc1OC,.
Cc1ccccc1-c1nnc(CN2CCN(c3cccc(C)c3C)CC2)o1,.[0.594 µM]
Cc1ccc(C(=O)Nc2cccn3nc(C4CCC4)nc23)cc1C,.
Cc1nc(C)n(CCCNC(=O)c2cc(S(N)(=O)=O)ccc2F)n1,.
CCOc1ccc(Nc2ncnc3onc(-c4ccc(Cl)cc4)c23)cc1,.
